For 40 molecules, Inhibition results are on record in ChEMBL document CHEMBL4513146, “CO-ADD screening of Karazin Kharkiv National University (Ukraine) compounds”.

Results with a measured potency or affinity are listed apart.

This test has as its system Klebsiella pneumoniae. The following applies: Concentration 32 ug.mL-1;; ASSAY_TEST Inhibition of Bacterial Growth; detection method Absorption (OD600); MEDIA CAMHB; plate type 384well; NBS; CORNING #3640; time 18 hr.
Regarding `Cc1ccccc1Cn1nc2c(=O)n(-c3cccc(Cl)c3C)ccn2c1=O`, the Inhibition stood at 2.06%. In the case of `CCOc1ccc(-n2ccn3c(SC(C)C(=O)Nc4ccc5c(c4)OCCO5)nnc3c2=O)cc1` (stereo not given), the Inhibition is 14.39%. Under `CCc1nnc2ccc(S(=O)(=O)N(Cc3ccccc3)c3ccccc3)cn12` stands 4.93%; under `Cc1ccc2c(c1)N(C(=O)Cn1nc3ccc(SC(C)(C)C)nn3c1=O)CCO2`, 14.93%.

With `Cc1cccc(C)c1NC(=O)Cn1c(=O)c2nnc(C(C)C)n2c2ccccc21`, the Inhibition came to 1.46%. The value for `CCc1nnc2c(S(=O)(=O)N(Cc3cc(F)cc(F)c3)c3ccc(F)cc3)cccn12` was -0.25%; that for `Cc1ccc(Sc2nccn3c(=O)n(CC(=O)N4CCN(c5ccc(F)cc5)CC4)nc23)c(C)c1` was -6.63%. Take `COc1ccc(CNC(=O)Cn2nc3c(Oc4ccccc4C)nccn3c2=O)cc1`: the Inhibition amounted to 7.26%. Regarding `CC(C)c1nnc2c(=O)n(CC(=O)Nc3ccc(C#N)cc3)c3ccccc3n12`, the Inhibition was determined as 6.44%. The value for `COc1ccc(NC(=O)Cn2nc3c(Sc4cccc(C)c4)nccn3c2=O)cc1Cl` was 5.17%; that for `COc1ccc(-c2cc3c4nn(CC(=O)NCc5ccc(Cl)cc5)c(=O)n4ccn3n2)cc1` was 20.18%. The value for `O=c1n(Cc2cc(F)cc(F)c2)nc2ccc(-c3ccccc3)nn12` was 18.79%. On to `CCCn1c(=O)c2sccc2n2c(=O)n(CC(=O)c3cc(C)ccc3C)nc12`, for which the Inhibition was 9.58%. The value for `O=C(Cn1nc2c3cc(-c4ccc(F)cc4)nn3ccn2c1=O)Nc1ccc(Br)cc1` was 2.07%. The value for `O=C(CSc1nnc2c(=O)n(-c3cccc(F)c3)ccn12)Nc1ccc(Br)cc1` was 9.48%; that for `Cc1ccc(NC(=O)Cn2nc3ccc(SC4CCCCC4)nn3c2=O)c(Cl)c1` was 12.19%; that for `COc1ccc(-n2ccn3c(=O)n(Cc4cc(C)ccc4C)nc3c2=O)cc1Cl` was 9.01%.

Consider `O=C(Cn1nc2c(Sc3cccc(F)c3)nccn2c1=O)Nc1ccc(F)c(Cl)c1`, for which the Inhibition is given as -2.81%. Under `COC(=O)c1cccc(NC(=O)Cn2nc3ccc(-c4ccc(C)c(C)c4)nn3c2=O)c1` stands 6.94%; under `Cc1ccc(-n2ccn3c(SCC(N)=O)nnc3c2=O)cc1C`, 20.66%.

With `CCCN(C)c1nccn2c(=O)n(CC(=O)Nc3cccc(SC)c3)nc12`, the Inhibition is 8.64%. Under `CCc1ccccc1Sc1nccn2c(=O)n(CC(=O)Nc3ccc(C)cc3)nc12` stands -4.69%.

Regarding `CCc1nnc2c(S(=O)(=O)N(Cc3ccc(C)cc3)c3ccc(C(C)C)cc3)cccn12`, the Inhibition amounted to 10.84%. As for `COc1ccc(NC(=O)Cn2nc3c(Sc4cccc(F)c4)nccn3c2=O)cc1Cl`, the Inhibition is recorded as 3.02%. As for `COc1cccc(-n2ccn3c(SCC(=O)Nc4cc(F)ccc4F)nnc3c2=O)c1`, the Inhibition was 6.91%.

On to `N#Cc1cccc(Cn2nc3ccc(S(=O)(=O)N4CCCCCC4)cn3c2=O)c1`, for which the Inhibition is on record as 8.88%. The value for `COc1cccc(-n2ccn3c(SCC(=O)Nc4ccc5c(c4)OCCO5)nnc3c2=O)c1` was 14.27%; that for `C=Cc1ccc(CN(c2ccc(CC)cc2)S(=O)(=O)c2cccn3c(C)nnc23)cc1` was 2.48%; that for `COc1ccc(N2CCN(C(=O)Cn3nc4c(Oc5ccccc5)nccn4c3=O)CC2)cc1` was 15.08%. For `O=C(CSc1nc2ccccc2n2cnnc12)Nc1ccc2c(c1)OCCO2`, the Inhibition came out at 4.35%.

In the case of `CCOc1ccc(-n2ccn3c(SCC#N)nnc3c2=O)cc1`, the Inhibition was determined as 5.38%. The value for `COc1ccccc1N1CCN(C(=O)CSc2nnc3c(=O)n(-c4ccc(F)cc4)ccn23)CC1` was 11.85%; that for `COc1ccccc1-n1ccn2c(SCc3ccccc3C)nnc2c1=O` was 12.73%; that for `O=C(CSc1nnc2c(=O)n(-c3cccc(F)c3)ccn12)Nc1ccc(Br)cc1F` was 15.26%. Under `O=C(Cn1nc2c(=O)n(-c3ccc(Br)cc3)ccn2c1=O)Nc1cc(F)ccc1F` stands 9.16%; under `CC(C)c1ccc(CNC(=O)CCc2nnc3c(N4CCCCC4)nc4ccccc4n23)cc1`, 8.5%; under `Cc1nnc2ccc(S(=O)(=O)N(Cc3cccc(F)c3)c3ccc(F)c(F)c3)cn12`, 2.49%. Consider `COc1ccc(Cl)cc1NC(=O)CSc1nc2ccccc2n2cnnc12`, for which the Inhibition is on record as 13.26%. Under `CCOc1ccccc1NC(=O)Cn1nc2c3cc(-c4ccc(Cl)cc4)nn3ccn2c1=O` stands 12.1%. The value for `COc1cccc(Oc2nccn3c(=O)n(CC(=O)Nc4ccc(OC)c(OC)c4)nc23)c1` was 7.97%.
